# Laboratory results as given in PubChem BioAssay (NCI).
# The panel holds about 83,000 compounds, 20% with a hit somewhere; the sample as a whole holds those more often.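 Compound tested at a single concentration for 48 hours in 96-well plates; a percent growth value below 10 was scored as active.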 Values without a mark were called inactive. The source made the active and inactive calls.
# Legend:
# Test in all cases: NCI-60 one-dose screen, 48 h (100 = growth as untreated, 0 = no growth, -100 = all killed)
# Details in all cases: 10 µM unless noted
# [1] = system: RPMI-8226 leukemia
# [2] = system: OVCAR-8 ovarian
# [3] = system: OVCAR-5 ovarian
# [4] = system: OVCAR-4 ovarian
# [5] = system: SK-OV-3 ovarian
# [6] = system: IGROV1 ovarian
# [7] = system: OVCAR-3 ovarian
# [8] = system: HS 578T breast
# [9] = system: NCI/ADR-RES ovarian
# [10] = system: T-47D breast
# [11] = system: BT-549 breast
# [12] = system: MDA-MB-435 melanoma
# [13] = system: SW-620 colon
# [14] = system: MCF7 breast
# [15] = system: HCT-116 colon
# [16] = system: HCC-2998 colon
# [17] = system: KM12 colon
SMILES,growth [1],growth [2],growth [3],growth [4],growth [5],growth [6],growth [7],growth [8],growth [9],growth [10],growth [11],growth [12],growth [13],growth [14],growth [15],growth [16],growth [17]
C=C(C)[C@@H]1CC[C@]2(C(=O)O)CC[C@]3(C)[C@H](CC[C@@H]4[C@@]5(C)C[C@@H](CC#Cc6ccc(Cl)cc6)C(=O)C(C)(C)[C@@H]5CC[C@]43C)[C@@H]12,22.5%,48.1%,70.9%,29.1%,61.5%,70.1%,46.6%,55.3%,71.7%,39.4%,46.5%,46.6%,41.3%,36.3%,22%,50.3%,26.3%
Nc1c(C(=O)Nc2cccc3ccccc23)sc2nc3c(cc12)CCCCCC3,30.4%,19.8%,49.3%,59%,25.7%,44.8%,-36.8% (active),28.6%,20.6%,36.5%,32%,-39.3% (active),22.4%,20.6%,7.05% (active),43.3%,21.9%
CCOC(=O)c1c(C)nc2c(c1N)/C(=C/c1cccs1)C(=O)N2Cc1ccccc1,-21.2% (active),70.7%,119%,82.3%,96.6%,48%,53.2%,93.2%,79%,43%,73.6%,88.9%,58%,8.22% (active),34.9%,96%,40.5%
CC[C@H](Nc1ncnc2nc[nH]c12)c1nc2cccc(CC(=O)c3ccc(C(=O)NO)cc3)c2c(=O)n1-c1ccccc1,45.1%,81.3%,97.9%,78.3%,98.8%,89.1%,76.9%,72%,94%,50.7%,85.8%,97.6%,96.3%,77.9%,90.5%,88.9%,93.5%
COC(=O)/C=C1\SC(=Nc2cccc(Cl)c2)N(CCc2c[nH]c3ccccc23)C1=O,-25% (active),51.4%,73.6%,62%,83.8%,53.7%,33.3%,67.4%,52.4%,11.9%,44.8%,42.7%,40.5%,20.1%,38.2%,52.9%,24.3%
O=C1c2ccccc2C(=O)c2c1oc1c2c(=O)[nH]c2ccccc21,62.7%,35.6%,102%,-5.49% (active),104%,55.1%,-14.8% (active),88.3%,40.8%,22.5%,73.9%,83.7%,89.2%,48.8%,55.5%,103%,66.2%
Nc1c(C(=O)Nc2ccccn2)sc2nc3c(cc12)CCCC3,55.9%,65%,77.6%,74.9%,42.4%,55.2%,23.9%,39.7%,28.2%,43%,44%,-24.6% (active),40.2%,24.2%,13.6%,57.1%,30.8%
c1ccc(-c2cn3ccnc3c(-c3ccc4c(c3)ncn4C3CCCCC3)n2)cc1,81.7%,101%,103%,101%,104%,106%,101%,101%,100%,74.5%,99.6%,99.5%,110%,84.1%,96.2%,105%,94.3%
COc1ccc(OCC(=O)OC(C)C)cc1,106%,105%,99.6%,101%,112%,103%,99.1%,100%,93.3%,101%,109%,101%,94.4%,93.8%,114%,103%,93.8%
O=C(/C(=C/c1ccc([N+](=O)[O-])cc1)SCc1ccc(F)cc1)c1ccc(Cl)cc1,-16% (active),66.2%,95%,57.8%,74.8%,53.8%,70.5%,27.1%,53%,49.3%,84.9%,43.9%,1.44% (active),-21.8% (active),0.116% (active),84.3%,19.5%
CCOCc1nc2ccccc2c(=O)[nH]1,102%,103%,106%,113%,108%,96.6%,109%,93.8%,103%,105%,106%,103%,97.1%,94.9%,98%,105%,103%
Cc1nccc2c3ccc(OCc4cn(-c5ccc(Cl)cc5)nn4)cc3n(CC(C)C)c12,-35.1% (active),25.2%,44.2%,30.5%,24.2%,44.4%,35.3%,38.8%,14.1%,14%,28.3%,30.6%,24.4%,13%,10.8%,31.2%,19.3%
O=c1[nH]c(-c2cccc(F)c2)cc2cc(F)ccc12,22.5%,30.2%,48.4%,63.4%,26.1%,40.1%,-11.9% (active),34.7%,6.86% (active),49.8%,66.5%,-25.5% (active),26.9%,13.6%,25.4%,44.6%,23.6%
COc1ccc(-c2nnc(N3CCN(C(=O)CN4CCN(c5ccccc5)CC4)CC3)nc2-c2ccc(OC)cc2)cc1,-58.3% (active),42%,78.6%,24.4%,74.4%,34.3%,33.8%,55.4%,42.1%,16.8%,-16.1% (active),22.7%,35.7%,11.7%,8.34% (active),22.2%,16.8%
C=C1C(=O)O[C@H]2[C@H]1CC/C(C=Nc1c(N)cc(F)cc1Br)=C\CC[C@@]1(C)O[C@@H]21,12.8%,78.4%,103%,105%,87.3%,60.4%,50.9%,90.2%,109%,50%,84.8%,83.2%,26.5%,24.4%,48.2%,109%,98.8%
O=C1CS/C(=N/c2nnc(-c3ccc(O)cc3)s2)N1,101%,109%,103%,110%,82%,107%,107%,95.4%,99.3%,75.3%,100%,103%,107%,89.3%,99.8%,102%,100%
O=c1cc(/C=N\Nc2nc(-c3ccc(Cl)cc3Cl)cs2)c2cc(Cl)ccc2o1,90.8%,99.7%,96.9%,85.3%,81.8%,79.8%,101%,101%,98.1%,69.7%,96.7%,105%,104%,78.2%,80%,105%,94.3%
